Test results published in PubChem BioAssay AID1259325 (C. David Weaver Laboratory, Vanderbilt University, 2017).
Hit rate of the full screen: of about 63,000 compounds, about 30 (0.05%) were called active. The rule behind the calls is not given here. Not all results are given here.

target: G protein-activated inward rectifier potassium channel 2 (Homo sapiens) (UniProt P48051); test: opens human GIRK2 potassium channels (AID 1259325); conditions: HEK293-GIRK2 thallium flux, Thallos fluorescence, MPD
Sequence (P48051 whole entry, looked up): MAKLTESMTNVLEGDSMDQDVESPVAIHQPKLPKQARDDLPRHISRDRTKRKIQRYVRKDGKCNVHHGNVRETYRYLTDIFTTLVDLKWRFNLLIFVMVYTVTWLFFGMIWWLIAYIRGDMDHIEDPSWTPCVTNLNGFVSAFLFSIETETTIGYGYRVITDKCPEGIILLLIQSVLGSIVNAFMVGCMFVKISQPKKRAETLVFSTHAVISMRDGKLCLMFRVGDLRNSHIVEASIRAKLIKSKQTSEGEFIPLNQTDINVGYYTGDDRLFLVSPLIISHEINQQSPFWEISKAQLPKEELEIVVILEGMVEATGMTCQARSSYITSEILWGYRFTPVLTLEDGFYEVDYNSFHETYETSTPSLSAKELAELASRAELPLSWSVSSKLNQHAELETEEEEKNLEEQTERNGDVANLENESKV

outcome, inactive:
Cc1cc(NC(=O)c2ccc([N+](=O)[O-])o2)n(-c2nc3c(F)cccc3s2)n1
O=C(Cc1csc(Nc2ccc(OC(F)(F)F)cc2)n1)NCc1ccncc1
COC(=O)c1ccccc1NS(=O)(=O)c1ccc(N2C(=O)CCC2=O)cc1
Cc1cc(C(=O)Nc2nc3c(C)ccc(Cl)c3s2)on1
COc1ccc(CC(=O)NC2CC(O)C(CO)C2)cc1OC (centres undefined)
Cc1cc(C)c(C)c(S(=O)(=O)N2CCC(S(C)(=O)=O)C2)c1C (centres undefined)
O=C(OC1CN(c2nc3c(Cl)cccc3s2)C1)c1ccc(=O)[nH]n1
O=C(c1ccc(OC(F)(F)F)cc1)N1CCC(CSC2=NCCS2)CC1
COc1ccc(-c2csc(Cc3nc(-c4ccc(C(F)(F)F)cc4)no3)n2)cc1OC
COc1cc(C2c3c(oc4ccc(C)cc4c3=O)C(=O)N2CCO)cc(OC)c1OC (centres undefined)
Cc1oc2cc(OC(=O)N3CCOCC3)ccc2c(=O)c1-c1ccc(Br)cc1
O=C(CSc1nc2ccccc2o1)N1CCN(c2cc(N3CCCCC3)ncn2)CC1
O=C(Nn1cnc2c(cnn2-c2ccccc2)c1=O)c1ccc(Cl)cc1Cl
O=C1/C(=C/c2cc(Br)cc3c2OCOC3)Oc2cc(OC(=O)N3CCOCC3)ccc21
Cc1ccc(Nc2c(C(=O)N3CCOCC3)cnc3ccccc23)cc1C
COc1ccc(NC(=O)CCc2csc(NC(=O)c3ccc[nH]c3=O)n2)cc1Cl
COCCCn1c(C(=O)Nc2cccc(C)c2C)cc2c(=O)n(C)c(=O)n(C)c21
COc1ccc(C2C(C(=O)Nc3ccccc3)=C(C)Nc3nc(C)nn32)cc1OC (centres undefined)
COc1ccccc1OCC#CCNC(=O)CSc1nc2ccccc2s1
CCOc1ccccc1C(=O)Nc1ccc(C)c(N2CCCC2=O)c1
COC(=O)c1ccc(S(=O)(=O)NCCC(O)c2cc(C)oc2C)cc1 (centres undefined)
Cc1nnsc1C(=O)NCC1CCN(C(=O)c2ccoc2)CC1
CCC1CCCCN1C(=O)c1cnc2nc(C)ccc2c1Nc1ccc(S(C)(=O)=O)cc1 (centres undefined)
COc1ccc(NC(=O)c2cn(Cc3ccc(NC(=O)c4ccccc4F)cc3)cn2)cc1
CS(=O)(=O)N1CCc2nc(NC(=O)/C=C/c3ccccc3Cl)sc2C1
C=C1C(=O)O[C@H](CCCCCCCC)C1C(=O)O (some centres undefined)
COc1cc(CN2CC(c3nc4ccc(C)cc4[nH]3)C2)cc(OC)c1
COc1ccc(C(O)=C2C(=O)C(=O)N(c3cc(C)on3)C2c2ccc(C)cc2)cc1OC (centres undefined)
COc1cc(OC)cc(C(=O)Nc2ccc(Cl)c3ncsc23)c1
Cc1ccc(=O)n(CC(=O)N2CCC(Cc3ccccc3)CC2)n1
O=S(=O)(c1cccc(Cl)c1Cl)N1CCN(c2ccc(-c3ccccc3)nn2)CC1
O=C(C1CCN(c2ccc(-c3ccccc3)nn2)CC1)N1CCN(Cc2ccccc2)CC1
COc1ccc(N2CCN(CCCn3c(C)cn4c5c(=O)[nH]c(=O)n(C)c5nc34)CC2)cc1
O=C(O)CCC/C=C\C[C@@H]1[C@@H](/C=C/C(=O)COc2cccc(C(F)(F)F)c2)[C@H](O)C[C@@H]1O
O=C(c1cc(-c2ccco2)[nH]n1)N1CC(c2nc(-c3ccc[nH]c3=O)no2)C1
COc1ccc(OCc2noc(CNC(=O)/C=C/c3cccs3)n2)cc1
COc1ccc(OCc2noc(CNC(=O)c3ccc4nsnc4c3)n2)cc1
CC1CCC(NC(=O)C2CCN(c3nc4c(-c5ccccc5F)csc4c(=O)[nH]3)CC2)CC1 (centres undefined)
Cc1ccc(C)c(NC(=O)CSc2ncnc3nc(N4CCc5ccccc5C4)sc23)c1
O=C1NC(=NCCc2cccc(F)c2)S/C1=C\c1ccc2ncccc2c1
O=C(NCCC(O)c1cccc2ccccc12)Nc1ccccc1 (centres undefined)
O=C(Cc1ccccc1Cl)N1CCCC(c2nnc(-c3ccccc3F)s2)C1 (centres undefined)
CC(=O)Nc1nc2c(s1)CN(CC(=O)Nc1ccc(OC(F)(F)F)cc1)CC2
CCOCCn1c(-n2nc(C)cc2C)nc2c1c(=O)n(Cc1ccccc1F)c(=O)n2C
CCOC(=O)C1CCc2sc(NC(=O)CCc3c(C)nn(C)c3C)nc21 (centres undefined)
O=S(=O)(/C=C/c1ccccc1)NCc1ccc(C(O)c2cccs2)s1 (centres undefined)
COC(=O)c1ccccc1NC(=O)Cn1nc2nc(N3CCCC(C)C3)ccn2c1=O (centres undefined)
Cc1cccc(Cn2c(N3CCC(C(N)=O)CC3)nc3c2c(=O)[nH]c(=O)n3C)c1
CCCn1c(=O)c2cc(Cl)ccc2n2c(SCC(=O)Nc3ccc4c(c3)OCO4)nnc12
O=C(NCc1ccc2c(c1)OCO2)C1CCN(c2ncnc3c2sc2ncccc23)CC1
COc1ccc2c(=O)c3c(oc2c1)C(=O)N(CCCN(C)C)C3c1ccccc1 (centres undefined)
CC(=O)Nc1cccc(C#Cc2cncnc2Nc2ccc(OCc3cccc(F)c3)c(Cl)c2)n1
O=S(=O)(Cc1nc(-c2ccc(OCc3ccccc3)cc2)no1)c1ccccc1
O=C(NC1CCN(C(=O)c2cn(-c3ccc(Cl)cc3)nn2)CC1)C1CCCC1
COc1cccc(CSc2nc(C)c(CC(=O)Nc3cccc(Cl)c3C)c(=O)[nH]2)c1
COc1cc(-c2nc(CSc3nc4ccccc4c(=O)n3C)c(C)o2)cc(OC)c1OC
Cc1cn2c3c(=O)n(Cc4ccc(Br)cc4)c(=O)n(C)c3nc2n1CCCO
COc1ccc(S(=O)(=O)Nc2cccc(N3CCCCC3=O)c2)cc1
C#CCn1c(COc2ccccc2OC)nc2ccccc21
O=C(CCSc1ccccc1)NCCCn1ncccc1=O
CC(O)C(O)(C(=O)OCc1ccccc1NC(=O)CCC(=O)O)C(C)O (centres undefined)
O=C(Nc1cnoc1)c1ccc(OC(F)(F)F)cc1
Cc1nc(-c2noc(-c3cccnc3)n2)cn1CC(=O)N1CCc2ccccc21
O=C(Nc1cccc(F)c1)c1sccc1S(=O)(=O)N1CCN(c2ccccc2)CC1
